Normalized growth data for 38 molecules are collected here from the supplement of paper PMC6331611.

± gives the standard deviation of the averaged measurements. Over roughly 1,600 compounds, “normalized growth (OD600, IQM-normalized) in LPM” has its median near 1; the lowest 2% begin near 0.014. This excerpt belongs to a sample that is enriched for the lowest values.

The test system of this assay is Salmonella enterica serovar Typhimurium SL1344. The assay is described as follows: normalized growth (OD600, IQM-normalized) in LPM (fraction of plate interquartile mean); higher = more bacterial growth (less inhibition). The conditions noted are these: LPM pH 5.8; 10 µM; 16 h.
With `C[C@@H]1CN(c2c(F)c(N)c3c(=O)c(C(=O)O)cn(C4CC4)c3c2F)C[C@H](C)N1`, the normalized growth was 0.0193 ± 0.0046.
For `Cc1nc(-c2ccc(OCC(C)C)c(C#N)c2)sc1C(=O)O` the value was 1.02 ± 0.038; for `C#C[C@]1(OC(C)=O)CC[C@H]2[C@@H]3CCC4=CC(=O)CC[C@@H]4[C@H]3CC[C@@]21C`, 1.14 ± 0.03; for `CC(=O)Oc1cccc(C)c1` [meta-CRESYL ACETATE], 0.995 ± 0.048.
To `Nc1cc(C(Cl)=C(Cl)Cl)c(S(N)(=O)=O)cc1S(N)(=O)=O` belongs 1.01 ± 0.036; to `C#CC1(O)CC[C@H]2[C@@H]3CCC4=CC(=O)CC[C@@H]4[C@H]3CC[C@@]21CC` (stereo partly drawn), 0.941 ± 0.024.
For `CC(=O)N(CC(O)CO)c1c(I)c(C(=O)NCCO)c(I)c(C(=O)NCC(O)CO)c1I` (stereo not drawn) the value was 1.05 ± 0.036.
Molecule `O=C([O-])[C@H]1/C(=C/CO)O[C@@H]2CC(=O)N21.[Li+]` displayed a normalized growth of 1.12 ± 0.076.
To `CC(C)C[C@@H]1NC(=O)[C@H](CCCN)NC(=O)[C@H](C(C)C)NC(=O)[C@H](Cc2ccc(O)cc2)N[C@@H](CCC(=O)O)C(=O)N[C@@H](CC(N)=O)C(=O)[C@@H](Cc2ccccc2)NC(=O)[C@H](Cc2ccccc2)NC(=O)[C@@H]2CCCN2C(=O)[C@@H](Cc2ccccc2)NC1=O` belongs 0.992 ± 0.1; to `C=NC(C(=O)NC1C(=O)N2C1SC(C)(C)C2C(=O)O)c1ccccc1` (stereo not drawn), 0.913 ± 0.058; to `OCCN1C[C@H](O)[C@@H](O)[C@H](O)[C@H]1CO`, 0.993 ± 0.016.
For `NC1CCN(c2c(F)cc3c(=O)c(C(=O)O)cn(C4CC4)c3c2Cl)C1` (stereo not drawn) the value was 0.0132 ± 0.00024; for `CC(=O)OCC(=O)[C@@]1(O)CC[C@H]2[C@@H]3CCC4=CC(=O)C=C[C@]4(C)[C@@]3(Cl)[C@@H](Cl)C[C@@]21C`, 0.894 ± 0.024; for `Cc1cc(C)cc(OCC2CNC(=O)O2)c1` (stereo not drawn), 1.02 ± 0.03.
To `COc1c(N2C[C@@H]3CCCN[C@@H]3C2)c(F)cc2c(=O)c(C(=O)O)cn(C3CC3)c12` belongs 0.0131 ± 0.0045.
`C[C@@H]1CN(c2c(F)c(F)c3c(=O)c(C(=O)O)cn(C4CC4)c3c2F)C[C@H](C)N1` had a normalized growth of 0.0487 ± 0.0099.
For `Cc1cccc(C)c1NC(=O)c1ccccc1C(=O)O` the value was 1.15 ± 0.12; for `CC(=O)Oc1cccc(C(=O)O)c1OC(C)=O`, 0.912 ± 0.079; for `CC1(C)S[C@@H]2[C@H](NC(=O)[C@H](C(=O)O)c3ccsc3)C(=O)N2[C@H]1C(=O)O`, 1.01 ± 0.022.
Molecule `CCCc1nc(C)c2c(O)nc(-c3cc(S(=O)(=O)N4CCN(CC)CC4)ccc3OCC)nn12` returned a normalized growth of 1.02 ± 0.053.
As to `CC(=O)OC1CC2CCC1(C)C2(C)C` (stereo not drawn), the normalized growth was determined as 1.21 ± 0.048.
`Cc1oc(=O)oc1CN1CCN(c2cc3c(cc2F)c(=O)c(C(=O)O)c2n3C(C)S2)CC1` (stereo not drawn): the normalized growth is 0.00846 ± 7.6e-05.
To `CC(=O)Nc1ccc(OC(C)=O)cc1` belongs 1.05 ± 0.08; to `S=C1SCN(Cc2ccccc2)CN1Cc1ccccc1`, 1.11 ± 0.061; to `O=C(Nc1ccccc1)OCC(CN1CCCCC1)OC(=O)Nc1ccccc1` (stereo not drawn), 0.903 ± 0.047.
To `CCn1cc(C(=O)O)c(=O)c2cc(F)c(N3CCNC(C)C3)c(F)c21` (stereo not drawn) belongs 0.0416 ± 0.00075.
The molecule `COc1c(N2CCNC(C)C2)c(F)cc2c(=O)c(C(=O)O)cn(C3CC3)c12` (stereo not drawn) returned a normalized growth of 0.0158 ± 0.0074.
The molecule `CCOC(=O)O[C@]1(C(=O)COC(=O)CC)CC[C@H]2[C@@H]3CCC4=CC(=O)C=C[C@]4(C)[C@H]3[C@@H](O)C[C@@]21C` registered a normalized growth of 1 ± 0.03.
For the molecule `CC[N+](C)(CC)CCOC(=O)C(O)(c1ccccc1)C1CCCCC1` (stereo not drawn), the normalized growth is 1.1 ± 0.03.
To `COc1ccc2cc1Oc1ccc(cc1)C[C@H]1c3c(cc4c(c3Oc3cc5c(cc3OC)CCN(C)[C@@H]5C2)OCO4)CCN1C` belongs 0.938 ± 0.024; to `CC1(C)O[C@@H]2C[C@H]3[C@@H]4C[C@H](F)C5=CC(=O)C=C[C@]5(C)[C@H]4[C@@H](O)C[C@]3(C)[C@]2(C(=O)CO)O1`, 0.921 ± 0.042; to `CC1(C)S[C@@H]2[C@H](N3C(=O)[C@@H](c4ccccc4)NC3(C)C)C(=O)N2[C@H]1C(=O)O`, 0.976 ± 0.053.
For `CCC/C=C\C=C/C(=O)N[C@@H](CC(N)=O)C(=O)NC(CC(N)=O)C(=O)N[C@@H](C(=O)N[C@H](CCCN)C(=O)N[C@@H](C(=O)N[C@@H](C(=O)N[C@@H](C(=O)N[C@H](C(=O)N[C@@H](Cc1ccccc1)C(=O)N[C@H](CCCN)C(=O)NC(C(=O)N[C@H](C(=O)NC(C(=O)NCC(=O)N[C@@H](CC(C)C)C(=O)N[C@H](C)C(=O)NC(C(=O)O)C1CCC(O)C(Cl)C1)C1CCC(O)CC1)[C@H](C)O)C1CCC(O)CC1)[C@H](C)O)C1CCC(O)CC1)C1CCC(O)CC1)[C@H](C)O)C1CCC(O)CC1` (stereo partly drawn) [RAMOPLANIN [A2 shown; 2mM]], the normalized growth came to 1.31 ± 0.07.
For `CC(=O)OCC(=O)[C@@]1(O)[C@@H](C)C[C@H]2[C@@H]3CCC4=CC(=O)C=C[C@]4(C)[C@@]3(F)[C@@H](O)C[C@@]21C` the value was 1.01 ± 0.033; for `CCC1=C(C)CN(C(=O)NCCc2ccc(S(=O)(=O)NC(=O)N[C@H]3CC[C@H](C)CC3)cc2)C1=O`, 0.926 ± 0.053.
To `CC1/C=C/C=C/C=C/C=C/C=C/C=C/C=C/C(OC2O[C@H](C)[C@@H](O)[C@H](N)[C@@H]2O)CC(O)C(C(=O)O)C(O)CC(=O)CC(O)CC(O)CC(O)CC(=O)CCCC(=O)CC(=O)OC1C(C)CC(C)C(O)CC(=O)c1ccc(N)cc1` (stereo partly drawn) belongs 1.03 ± 0.045; to `C#C[C@]1(O)CC[C@H]2[C@@H]3CCc4cc(OC5CCCC5)ccc4[C@H]3CC[C@@]21C`, 0.954 ± 0.1; to `CC(=O)Oc1cc2c(s1)CCN(C(C(=O)C1CC1)c1ccccc1F)C2` (stereo not drawn), 1.08 ± 0.1.
